Assays:
Assay in all cases: PBM binding z-score (relative to random genomic background probes); higher = stronger binding; sequences stand for … in GC…GCGATTGACAGCGTAGAATGAAGG
[1] = system: FXR:RXRa (NR concentration 270 nM, RXRa partner concentration 90 nM)
Summary of the method: (§1)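 Probes were double-stranded and carried 34-nt variable regions with direct-repeat seeds, single-nucleotide variants, half-site ablations and random human genomic background sequences, printed on custom Agilent 4×180K protein-binding microarrays. Arrays were incubated 1 h with ligand-free nuclear receptor dimers in PBS pH 7.4, 2% milk, 0.02% Triton X-100, 1 mM DTT, 0.2 mg/mL BSA and 0.4 mg/ml salmon testes DNA. Antibodies against each partner (one per run) detected binding, and scanned fluorescence was regression-normalized. Binding z-scores use the random background probes as reference.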

[2] = system: LXRa:RXRa (NR concentration 270 nM, RXRa partner concentration 90 nM)
Summary of the method: as §1

[3] = system: LXRa homodimer (NR concentration 270 nM)
Summary of the method: as §1

[4] = system: LXRb:RXRa (NR concentration 270 nM, RXRa partner concentration 90 nM)
Summary of the method: as §1

[5] = system: LXRb homodimer (NR concentration 270 nM)
Summary of the method: as §1

[6] = system: PPARa:RXRa (NR concentration 270 nM, RXRa partner concentration 90 nM)
Summary of the method: as §1

[7] = system: PPARg:RXRa (NR concentration 180 nM, RXRa partner concentration 90 nM)
Summary of the method: as §1

[8] = system: PPARg:RXRa 270nM:90nM, anti-RXR (NR concentration 270 nM, RXRa partner concentration 90 nM)
Summary of the method: as §1

[9] = system: PPARg:RXRa 30nM:10nM, anti-RXR (NR concentration 30 nM, RXRa partner concentration 10 nM)
Summary of the method: as §1

[10] = system: PPARg:RXRa 90nM:30nM, anti-RXR (NR concentration 90 nM, RXRa partner concentration 30 nM)
Summary of the method: as §1

[11] = system: PPARg:RXRa DBDmut IVT, anti-RXR (DBD mutation: RXRa K156A/R161A, NR concentration 270 nM, RXRa partner concentration 90 nM)
Summary of the method: as §1

[12] = system: PPARg:RXRa IVT, anti-PPARg (NR concentration 270 nM, RXRa partner concentration 90 nM)
Summary of the method: as §1

[13] = system: PPARg DBDmut:RXRa IVT, anti-PPARg (DBD mutation: PPARg1 K132A/R137A, NR concentration 270 nM, RXRa partner concentration 90 nM)
Summary of the method: as §1

[14] = system: PPARg DBDmut IVT, anti-PPARg (DBD mutation: PPARg1 K132A/R137A, NR concentration 270 nM)
Summary of the method: as §1

[15] = system: PPARg homodimer (NR concentration 180 nM)
Summary of the method: as §1

[16] = system: PXR:RXRa (NR concentration 270 nM, RXRa partner concentration 90 nM)
Summary of the method: as §1

[17] = system: PXR homodimer (NR concentration 270 nM)
Summary of the method: as §1

[18] = system: RARa:RXR (NR concentration 270 nM, RXRa partner concentration 90 nM)
Summary of the method: as §1

[19] = system: RARa homodimer (NR concentration 270 nM)
Summary of the method: as §1

[20] = system: RARb:RXRa (NR concentration 270 nM, RXRa partner concentration 90 nM)
Summary of the method: as §1

Sequence | PBM binding z-score [1] | PBM binding z-score [2] | PBM binding z-score [3] | PBM binding z-score [4] | PBM binding z-score [5] | PBM binding z-score [6] | PBM binding z-score [7] | PBM binding z-score [8] | PBM binding z-score [9] | PBM binding z-score [10] | PBM binding z-score [11] | PBM binding z-score [12] | PBM binding z-score [13] | PBM binding z-score [14] | PBM binding z-score [15] | PBM binding z-score [16] | PBM binding z-score [17] | PBM binding z-score [18] | PBM binding z-score [19] | PBM binding z-score [20]
ACTATTAGTTGAGACGAGGCCAACCGATAGGTTG | 0.859 | 0.188 | 0.0694 | -0.0266 | 0.238 | 0.13 | 0.24 | -0.0513 | -0.341 | -0.176 | -0.553 | 0.338 | -0.0845 | 1.03 | 0.634 | 0.673 | 0.177 | 0.671 | 0.555 | 0.81
GCTGCTAGGTCAGGTTGGTCATCTAACGGGTACG | 1.59 | 1.01 | 0.226 | 0.755 | 0.00509 | 1.45 | 0.55 | 1.02 | -0.203 | 0.295 | 2.9 | 2.41 | -0.672 | -0.462 | 0.986 | 0.706 | -0.262 | 1.02 | -0.199 | 3.29
TCTTGTAGATCAAGCAGGTTAAGCAAGCCTGAGT | 0.175 | 0.151 | -0.473 | 0.104 | -0.672 | 0.618 | -0.429 | 1.09 | 2.44 | 1.39 | 1.65 | 0.529 | -0.37 | -0.0257 | -0.443 | 0.0788 | -0.00179 | 0.628 | -0.655 | 0.278
CGTCAAAGTTCAAGGTAACGTCACAGAAAGCAGC | 6.25 | 5.64 | 2.77 | 3.46 | 1.24 | 4.71 | 4.58 | 5.27 | 2.34 | 4.03 | 0.574 | 2.31 | 1.5 | 0.322 | 2.9 | 4.33 | 2.43 | 3.98 | 1.32 | 5.18
GCATATAGGCAATACAAGGTGAAAGTCCGATTGT | 0.177 | 0.0524 | -0.175 | 0.343 | -0.636 | 1.12 | 0.804 | 0.669 | 0.415 | 0.712 | 1.94 | 1.46 | 0.326 | -0.0602 | -0.222 | 0.231 | 0.012 | 0.876 | -0.301 | 0.172
CCTAGCAGGCCAGTGTCACTCAAGCATTTCGCTT | -0.361 | -0.253 | -0.614 | -0.187 | -0.597 | -0.0659 | -0.338 | -0.0615 | -0.773 | -0.752 | 1.35 | 0.117 | -1.21 | -1.52 | -0.723 | -0.407 | -0.826 | -0.184 | -0.658 | 0.286
CAAACTAGGTCACCGGAAGGTGAAAGTCCGCATG | 4.95 | 3.97 | 0.466 | 3.14 | 0.0268 | 5.42 | 9.29 | 7.34 | 5.78 | 7.31 | 8.74 | 8.89 | 2.99 | 0.925 | 4.64 | 2.98 | 0.142 | 4.74 | 0.555 | 4.54
ACAGACAGGTGATGAAGGTAACTGAGGCTATCAT | 0.003 | -0.0614 | -0.296 | -0.234 | -0.411 | 0.0902 | 0.558 | 0.0724 | -0.0753 | 0.0172 | 0.31 | 0.434 | 0.949 | 0.0407 | 0.301 | -0.124 | 0.0874 | 0.438 | 0.583 | 0.369
TCGAGTAGGTTACCAATGGGCCATTCAGCTTTCT | 0.506 | 1.7 | -0.585 | 0.464 | -1.18 | 1.09 | 0.383 | 1.13 | 0.927 | 1.04 | 3.13 | 2.59 | -1.01 | -0.848 | -0.318 | 0.108 | -0.851 | 0.175 | -0.737 | 0.862
CGAACTAGGTCAGAACAAGACAGTGAAGGATGAT | 0.848 | 0.591 | -0.0962 | 0.588 | -0.311 | 3.32 | 5.7 | 4.3 | 2.01 | 3.41 | 7.36 | 7.43 | 2.55 | 1.93 | 1.19 | 0.244 | 0.276 | 0.614 | 0.172 | 2.85
TCTAGAAGGCCAGAGGGTCACTCAAGAGGTACGG | 1.32 | 1.11 | -0.432 | 1.28 | -0.671 | 2.5 | 1.33 | 2.98 | 3.24 | 3.02 | 1.75 | 0.693 | -0.301 | 0.186 | 1.22 | 1.64 | 0.0475 | 2.54 | 0.19 | 2.68
TCTATTAGTTGATTAGCGCAACCGAAACAGCGGA | 0.828 | 0.894 | 0.314 | 0.663 | 0.632 | 0.774 | 0.0474 | 2.11 | 3.89 | 2.97 | 2.41 | 0.138 | 0.332 | 0.505 | 1.14 | 0.438 | 0.358 | 0.258 | 1.03 | 0.252
ACTAGCAGGCCAAGTTTGGGGCACTCAAACAAAG | -0.415 | -0.546 | -0.667 | -0.397 | -1.03 | -0.148 | -0.208 | -0.509 | -0.663 | -0.441 | 0.771 | 0.921 | -0.182 | -0.0456 | -0.843 | -0.333 | -0.763 | 0.00988 | -0.881 | 0.744
CGGACTAGGTCAAGGACAGTGAATCTCCGCACGC | 2.94 | 1.81 | -0.0937 | 1.01 | -0.662 | 3.77 | 5.95 | 5.25 | 2.5 | 4.61 | 7.61 | 7.26 | -0.333 | -0.703 | 0.837 | 0.934 | -0.0489 | 1.7 | 0.338 | 3.49
CCTAGTTGGTCGGGAGGTCACACACCGGATATGA | 3.79 | 3.32 | 2.67 | 3.48 | 1.04 | 3.89 | 2.12 | 2.73 | 0.776 | 2.07 | -0.134 | 1.89 | 0.253 | 0.694 | 3.59 | 4.29 | 2.4 | 4.55 | 2.58 | 3.47
